Screens from PubChem.
D1 potentiator – potentiators of human D1 dopamine receptor | HEK293 TREx D1 cells, calcium flux, dopamine EC20 potentiation | P21728 | AID 504651 | potentiation, % at 10 µM | actives 0.036% (n = 360,000); in the data active = potentiation above about 30%; also: 0% is about no effect
Target sequence (P21728 whole entry, looked up): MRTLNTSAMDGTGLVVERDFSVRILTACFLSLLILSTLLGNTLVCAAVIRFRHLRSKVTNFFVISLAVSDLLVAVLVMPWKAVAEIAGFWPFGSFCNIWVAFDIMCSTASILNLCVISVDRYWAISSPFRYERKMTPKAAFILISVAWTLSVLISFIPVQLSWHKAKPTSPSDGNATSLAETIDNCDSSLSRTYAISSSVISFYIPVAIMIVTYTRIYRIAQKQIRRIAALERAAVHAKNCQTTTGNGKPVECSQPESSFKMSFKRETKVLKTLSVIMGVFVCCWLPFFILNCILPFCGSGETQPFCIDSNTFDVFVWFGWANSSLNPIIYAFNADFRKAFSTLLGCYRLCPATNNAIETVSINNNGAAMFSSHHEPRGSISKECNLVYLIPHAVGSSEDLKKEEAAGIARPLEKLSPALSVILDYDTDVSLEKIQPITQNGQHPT
DRD3 antagonist – blocks the human D3 dopamine receptor; P35462; D3R cells, DiscoveRx beta-arrestin luminescence, antagonist mode; stronger effect = lower value; max response, negative = inhibition, %; actives 2.5% (n = 360,000); in the data active = max response below about -50%; inconclusive = no clear call, values can overlap the other calls; also: % is scaled to controls: 0 for no effect and ±100 for the full control effect
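Cells plated overnight at 1500 cells/well, then exposed to library compounds with dopamine controls for 90 minutes at 37 degrees C. DiscoveRx reagent added for 30–60 minutes at room temperature; luminescence read, quantitative HTS format.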
D1 antag – human D1 dopamine receptor antagonism | P21728 | HEK293 TREx D1 cells, calcium flux, dopamine EC80; stronger effect = lower value | activity change, negative = inhibition, % at 10 µM | actives 3.2% (n = 360,000) | AID 504652; in the data active = activity change below about -30%; also: % is scaled to controls: 0 for no effect and ±100 for the full control effect
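Calcium flux readout: force-coupled, inducible Hek293 Trex D1 line, cells induced overnight at 30 C with tetracycline, dye-loaded 30–90 min at RT. Antagonism scored against EC80 dopamine challenge given 180 s after compound.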
D1 ag – agonists of human D1 dopamine receptor; activation, % at 2 µM; HEK293 T-REx D1 cells, calcium flux, agonist mode; actives 1% (n = 360,000); P21728; in the data active = activation above about 30%; also: 0% is about no effect
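Inducible HEK293 T-REx D1 cells, force-coupled to calcium signalling, were plated at 4000 cells/well with tetracycline and held overnight at 30 C. After no-wash calcium dye loading, compound-evoked calcium rise over 180 s flagged agonists.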
D3 ag – activates the human D3 dopamine receptor. max activation, %. actives 0.58% (n = 410,000). D3R DiscoveRx beta-arrestin cells, luminescence, 90 min. P35462; in the data active = max activation above about 30%; also: 0% is about no effect
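Agonist-mode cell screen: cells plated at 1500/well and incubated overnight at 37 °C, then exposed to library compounds for 90 min at 37 °C. Detection reagent was added for 30–60 min at room temperature, and luminescence was read.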
The depositor's hits bear a star; ? = inconclusive; . = not tested or not shown. Hits are enriched below; roughly 6.1% of the tested compounds scored in any of these assays.

SMILES	D1 potentiator	DRD3 antagonist	D1 antag	D1 ag	D3 ag
COCCN1Cc2cccc(C(=O)N3CCN(c4cc(C)ccc4C)CC3)c2C1=O	.	3	10	-1	2
COc1ccc(C(=O)c2cn(Cc3ccc(C)cc3)c3cc4c(cc3c2=O)OCO4)cc1	-4	.	10	20	1
Cc1c(-c2nnc(SCC(=O)Nc3ccc(Cl)cc3)o2)nnn1-c1ccc(F)cc1	2	.	0	4	-8
COC(=O)c1nc(NC(C)=O)n[nH]1	2	.	0	0	.
COc1ccc(OC)c(CNS(=O)(=O)c2ccc(-c3cc(C(F)(F)F)on3)s2)c1	0	.	-12	17	13
Cc1occc1C(=O)NNC(=S)Nc1cccc([N+](=O)[O-])c1	1	-109*	-11	3	-7
O=C(NCCN1CCC(n2c(=O)[nH]c3ccccc32)CC1)c1cccnc1Cl	.	-69*	.	.	-18
Cn1c(Cl)c(/C=N/OC(=O)c2ccc(Cl)cc2)c2ccccc21	-6	-69*	6	2	-7
CC1(C(=O)Nc2cccc3ccccc23)CC1(Br)Br (centres undefined)	-12	13	-31*	0	2
Cc1ccc(C)c(OCCn2c(CCNC(=O)C3CCCCC3)nc3ccccc32)c1	-2	.	3	-2	.
CC(C)C(=O)NCCn1ccc2ccccc21	-5	-53*	14	1	-3
CC1(C)C2CCC1(CS(=O)(=O)NCc1ccc(C(F)(F)F)cc1)C(=O)C2 (centres undefined)	-3	25	-22	3	-3
CC(C)[C@H](Nc1ccc(C(F)(F)F)cc1[N+](=O)[O-])C(=O)O	1	-14	7	0	-2
CCOC(=O)c1ccc(Nc2nc(=O)c3cccnc3s2)cc1	3	-70*	12	-1	3
Cc1nc(/C(N)=N/OC(=O)c2ccc(Cl)cc2)c(C(F)(F)F)o1	-1	2	-35*	-1	-11
CCc1ccc2c(c1)c(=O)c(S(=O)(=O)c1ccc(Cl)cc1)cn2CC	0	.	5	1	3
CCCS(=O)(=O)NC(=O)C1(C)CCN(C(=O)/C=C/c2ccccc2)C1 (centres undefined)	.	-21	.	.	-5
O=C(O)C1C2CCC(O2)C1C(=O)NCc1ccc(Cl)cc1 (centres undefined)	-10	-16	-37*	1	2
CC(C)Cc1ccc(C(C)C(=O)Nc2cccnc2)cc1 (centres undefined)	-5	28	-51*	75*	6
COc1ccc(/C=C/C(=O)c2c(C)nc3ccccn23)cc1	-3	16	-7	2	38*
CC(=O)Nc1ccc(NC(=O)COc2ccc3c(c2)CCC3)cc1	5	-8	-35*	2	-1
CCc1ccccc1N1C(=O)C2C3C=CC(CC3)C2C1=O (centres undefined)	-3	18	-3	0	5
N=C1SC(c2ccccc2)C(=O)N1c1ncc(Cc2ccccc2)s1 (centres undefined)	-3	-56*	-25	1	-7
CCOC(=O)C1(CC2CC2)CCN(Cc2cn[nH]c2-c2ccccc2)CC1	-4	4	7	3	4
COc1cc(C(=O)Nc2ccc3c(c2)OCO3)ccc1OCc1c(C)noc1C	-5	-3	16	1	12
SMILES	D1 potentiator	DRD3 antagonist	D1 antag	D1 ag	D3 ag
COc1ccc(C(=O)NC(=S)Nc2ccc(Cl)c(C(=O)O)c2)cc1	6	-17	8	-2	-6
CCC(=O)N1CCc2cc(S(=O)(=O)NC(C(=O)NCCc3ccccc3)C(C)C)ccc21 (centres undefined)	2	.	-7	-2	-13
CCc1cc2c(-c3ccccc3)cc(=O)oc2c(CN2CCOCC2)c1O	2	18	36	55*	-3
CC(C)Cc1ccc(C(C)C(=O)Nc2ccc(O)cc2)cc1 (centres undefined)	5	-3	-68*	83*	3
O=C(O)c1cc(O)c(O)c(O)c1	.	.	.	.	7
O=C(OCC(=O)c1ccccc1)C1=NN(c2ccccc2)C(=O)CC1	.	-7	.	.	-6
CCn1c(=O)c2c(nc(SCC(=O)N3CCC(C)CC3)n2C)n(C)c1=O	-1	6	3	-1	-17
CCN(CC)c1ccc2cc(-c3nc(-c4ccccc4)no3)c(=O)oc2c1	9	.	-34*	317*	13
Cc1cccc(C(=O)N2CCc3cc(CNS(=O)(=O)c4ccc(Cl)s4)ccc32)c1	1	.	8	11	7
CCO[C@H]1OC(C(=O)NCc2ccccc2)=C[C@@H](C2CC2)[C@@H]1CCCO	-4	0	-44*	-4	3
Cc1ccc(C)c(C(=O)C(C)OC(=O)c2cccn2C)c1 (centres undefined)	-7	-51*	16	1	-1
CCC(=O)c1ccc(OCc2ccc(C#N)cc2)cc1	-3	-12	-37*	-1	-4
CCC(C)(C)C(=O)O[C@H]1C[C@@H](C)C=C2C=C[C@H](C)[C@H](CC[C@@H]3C[C@@H](O)CC(=O)O3)[C@H]21	3	-12	8	1	-20
Cc1ccc(S(=O)(=O)N2CCC(C(=O)NCc3ccccc3CN3CCCC3)CC2)cc1C	-13	-21	-35*	7	-12
CCn1c(C)nc2cc(C(=O)NNC(=O)c3ccc(C)cc3)ccc21	-3	3	5	-2	2
Nc1sc(Cc2ccccc2)cc1C(=O)NC1CCCCC1	.	-17	.	.	2
Cc1csc2c(=O)n(CCO)c(=O)[nH]c12	0	-2	-13	1	4
CCOc1ccc(-c2cc3c(=O)n(Cc4nc(-c5ccc(OC(C)C)cc5)oc4C)ccn3n2)cc1Cl	0	.	-36*	2	-11
Cc1ccc(S(=O)(=O)Nc2cc3c(cc2C)n(C)c(=O)c(=O)n3C)c(C)c1	-7	.	-95*	1	-4
O=C(Nc1ccc(F)cc1)Nc1nnc(-c2ccncc2)s1	-3	20	-6	22	23
Cc1ccc(-c2nn(-c3ccc(F)cc3F)c3c2cnc2ccc(F)cc23)cc1	0	.	-21	-1	3
CCOc1ccc(S(=O)(=O)n2nc(C)c(S(=O)(=O)N3CCCCCC3)c2C)cc1	-2	.	-2	2	8
O=S(=O)(c1ccc(SCCOc2ccccc2Cl)nc1)N1CCCC1	.	-29	10	38*	-6
Cc1ccc(-c2onc(C)c2C)cc1S(=O)(=O)N1CCCCC1	-2	.	18	3	7
COC(=O)/C(=C\C(=O)c1ccccc1)Nc1cccc(C(F)(F)F)c1	-10	-76*	3	3	3
O=C1/C(=C\c2c(NCCOCCO)nc3ccccn3c2=O)SC(=S)N1Cc1ccco1	-3	4	7	138*	6
O=C(Nc1ccccc1)c1ccc[n+](Cc2ccc([N+](=O)[O-])cc2)c1	0	-56*	37	2	-25
Cc1ccc(C)c(C(C)NC(=S)NC2CCCCC2)c1 (centres undefined)	-2	6	-2	17	8
Brc1ccccc1OCCCN1CCCC1	-11	?	-45*	3	-19
